MRP1 act: MRP-1 activation; H69AR cells + doxorubicin, viability rescue, CellTiter-Glo; AID 799; viability increase, % at 10 µM; actives 0.61% (n = 140,000);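 active = viability gain under doxorubicin at or above a set limit, the compound median plus 3 SD, cut at about 4.7% in these data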;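 also: MRP-1 overexpressing cells given doxorubicin 25 µM after compound pretreatment; 18-22 h compound pretreatment then 72 h with doxorubicin before readout; 0% = doxorubicin-only wells and 100% = vehicle-treated cells without doxorubicin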
MRP resist rev: compounds reversing MRP-mediated drug resistance; H69AR cells + 2 uM doxorubicin, CellTiter-Glo, 72 h; actives 0.04% (n = 85,000); differential viability (reversal), % at 10 µM; AID 602;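 active = viability drop by adding the cancer drug above about 55%, with treated viability meeting a 40% cutoff, limit read from the data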;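 also: viability without doxorubicin minus viability with 2 µM doxorubicin for each compound; larger differential means the compound sensitizes cells more to doxorubicin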
CYP2C9 act: activators of human CYP2C9; actives 1.4% (n = 96,000); recombinant CYP2C9, luciferin-H conversion, luminescence; active compounds read high; factor 1 = untreated enzyme, 0 = blocked; activation factor at 5 µM;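 active = activation factor of 2 or more for CYP2C9 at a 5 µM dose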;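 also: 0 = sulfaphenazole-blocked wells and 1 = vehicle-only wells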
CYP2C19 activ: activators of human cytochrome P450 2C19. P33261. 96,000 tested, under 10 active. activation factor at 5 µM. recombinant CYP2C19, luciferin-H EGE luminescence; active compounds read high; 0 = fully inhibited enzyme, 1 = untreated enzyme;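 active = activation factor of at least 2 at 5 µM in the primary screen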;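 also: 0 = wells with 2.5 mM tranylcypromine and 1 = vehicle-only wells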
Target sequence (P33261 whole entry, looked up): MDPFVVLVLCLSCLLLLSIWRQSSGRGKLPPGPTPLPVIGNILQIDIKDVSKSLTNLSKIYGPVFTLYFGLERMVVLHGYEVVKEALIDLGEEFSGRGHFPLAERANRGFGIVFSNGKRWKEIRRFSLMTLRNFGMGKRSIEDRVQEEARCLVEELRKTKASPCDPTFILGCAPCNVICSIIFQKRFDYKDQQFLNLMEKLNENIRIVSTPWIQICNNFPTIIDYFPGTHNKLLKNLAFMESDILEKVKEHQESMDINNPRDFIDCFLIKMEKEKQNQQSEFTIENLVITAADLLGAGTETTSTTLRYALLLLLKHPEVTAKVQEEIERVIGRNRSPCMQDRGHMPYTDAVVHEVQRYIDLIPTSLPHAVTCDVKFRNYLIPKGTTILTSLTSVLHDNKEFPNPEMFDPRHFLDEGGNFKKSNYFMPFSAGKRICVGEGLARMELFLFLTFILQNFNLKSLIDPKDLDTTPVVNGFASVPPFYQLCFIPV
CYP2C19 inh: inhibitors of human CYP2C19; P33261; CYP2C19 Supersomes, luciferin-H EGE luminescence, 30 min; inhibition, % at 5 µM; actives 21% (n = 96,000); AID 778;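 active = CYP2C19 inhibition above a set limit at 5 µM in the primary screen, cut at about 50% in these data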;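 also: plate controls were negative control wells for no effect and 2.5 mM tranylcypromine positive control for full effect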
CYP2C9 inh: blocks human cytochrome P450 2C9. inhibition, % at 5 µM. CYP2C9 Supersomes, luciferin-H conversion, luminescence. P11712. AID 777. actives 20% (n = 96,000);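 active = blocking of liver enzyme CYP2C9 beyond about 50% at 5 µM, limit read from the data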
* hit, by the source's call; . = not tested or not shown. Compounds with a hit are over-represented: about 21% of the library has one in this group of screens.

SMILES	MRP1 act	MRP resist rev	CYP2C9 act	CYP2C19 activ	CYP2C19 inh	CYP2C9 inh
CCOC(=O)CN(C(=O)CSc1nnc2c(n1)[nH]c1ccc(F)cc12)c1ccccc1	-3	-9	0.3	0	100*	75*
Cn1c(=O)[nH]c(=O)c2c1nc(N1CCCCCC1)n2CCCSc1nnnn1-c1ccccc1	-4	.	.	.	.	.
O=C(CN1CCN(c2ccccn2)CC1)NCCc1ccccc1	-3	7	0.6	0.9	12	36
CCOC(=O)c1cc2ccccc2n1CCN(CC)CC	-3	-14	1.2	0.7	35	-24
Cc1cccc(NS(=O)(=O)c2cccc3nsnc23)c1	-4	3	0.9	0.2	76*	13
Cc1ccc(Nc2cc(-n3nc(C)cc3C)ncn2)c(C)c1	-1	16	0.7	0.5	54*	27
O=C(CC1CCCCC1)N1CCN(c2ccccn2)CC1	-2	8	0.4	0.5	54*	62*
Cc1ccc(CNn2cnnc2SCc2ccc(F)cc2)cc1	-3	3	.	.	.	.
CCOc1ccc(C2=C(C=Nc3c(C)n(C)n(-c4ccccc4)c3=O)C(c3ccc(F)cc3)c3ccccc3O2)cc1 (configuration not stated)	0	.	0.4	0.8	18	58*
Cc1ccc(-c2nc3cnccn3c2Nc2ccc3c(c2)OCO3)o1	-4	-5	0.2	0	97*	82*
Cc1ccc(N(C)C(=O)N2CCN(c3ccccn3)CC2)cc1	0	12	0.5	0.8	21	53*
CON(C)c1nc(OCC#N)nc(N(C)C)n1	1	.	.	.	.	.
CCn1c(C(=O)N2CCC(C(=O)NCCCSC3CCCCC3)CC2)cc2sccc21	-2	-8	1.7	0.5	53*	-68
C=CCOc1ccccc1CNCc1cccnc1	-1	3	0.7	0.5	48	34
c1ccc2nc(-c3ccc(N4CCOCC4)cc3)ccc2c1	-2	.	1.5	0.6	41	-45
O=C(COc1cc(Cl)c(Cl)cc1Cl)Nc1ccncc1	0	0	0	0	99*	100*
Nc1c(-c2ccccc2)c(CSc2nc3ccccc3[nH]2)nn1-c1ccc(C(=O)O)cc1	2	.	.	.	.	.
COc1ccc(C(=O)NCCn2cc(SCC(=O)NCc3ccco3)c3ccccc32)cc1	-3	.	0.1	0	96*	85*
c1ccc(-c2csc(Nc3cccnc3)n2)nc1	-2	-5	0.3	0.3	67*	68*
O=S(=O)(NCC(Nc1ccc(Cl)cc1)c1ccccc1)c1ccc(Cl)cc1 (configuration not stated)	-4	.	.	.	.	.
COc1ccc(-c2nnc(-c3ccc(Br)o3)o2)cc1OC	2	6	0.7	0.4	56*	31
COc1ccc(S(=O)(=O)C(C#N)c2nc3ccccc3nc2N2CCCC(C)C2)cc1 (configuration not stated)	-3	6	0.1	0.1	86*	93*
Cc1ccc(-c2noc(CCC(=O)NC3CCN(Cc4ccccc4)CC3)n2)cc1	-4	13	0.3	0.5	55*	72*
N#C/C(=C\c1cn(Cc2ccccc2C#N)c2ccccc12)C(=O)NCc1cccs1	-2	.	0.4	0.8	16	60*
O=C(Nc1cc(Sc2nc3ccccc3s2)cc([N+](=O)[O-])c1)c1cccc(F)c1F	0	.	.	.	.	.
SMILES	MRP1 act	MRP resist rev	CYP2C9 act	CYP2C19 activ	CYP2C19 inh	CYP2C9 inh
COC(=O)c1sccc1NC(=S)N1CCC(C)CC1	-3	5	0.8	0.8	21	21
O=C1CN(C(=O)COC(=O)CCC(=O)c2ccc3c(c2)OCCO3)c2ccccc2N1	-2	16	1.1	0.9	11	-10
CSC1=NCCN1C(=O)COc1ccc2ccccc2c1	1	-2	0.7	0.1	88*	32
CCOC(=O)CSc1nnnn1-c1cc(OC)c(Cl)cc1OC	-3	.	1	0.8	23	0
CN1CCN(C(=O)c2ccc(N(Cc3ccc(Cl)cc3)S(C)(=O)=O)cc2)CC1	-1	-22	0.8	0.8	24	22
CCCCS(=O)CC(COCc1ccccc1)OC(=O)CSc1nc(C)cc(C)n1 (configuration not stated)	0	18	0.9	0.7	25	12
Cc1nnc(-n2ncc(C#N)c2N)c2nn(-c3ccccc3F)c(C)c12	.	6	.	.	.	.
COc1ccc(CNc2nc(-c3cccnc3)nn2C(=O)c2cccs2)cc1	0	.	.	.	.	.
CCCCn1c(CNC(=O)C23CC4CC(CC(C4)C2)C3)nnc1SC(C)CC (configuration not stated)	-2	.	.	.	.	.
O=C(NCc1ccco1)C1CCCN(S(=O)(=O)c2ccc(-n3cnnn3)cc2)C1 (configuration not stated)	-5	24	1.1	1	-3	-6
Cn1ncc([N+](=O)[O-])c1C(=O)N1CCOCC1	-1	.	1	1	5	-1
Cc1[nH]nc2c1C(c1ccc(F)cc1)C(C#N)=C(N)O2 (configuration not stated)	2	9	0.7	0.5	48	33
Cc1ccc(C)c(S(=O)(=O)Nc2ccc3scnc3c2)c1	-3	-26	0.3	0	100*	66*
Cn1c(=O)[nH]c(=O)c2c1nc(N1CCNCC1)n2Cc1cccc2ccccc12	-1	10	1.2	1.1	-14	-19
CS(=O)(=O)N1CCc2cc(C(=O)OCC(=O)c3ccccc3)ccc21	1	6	1.1	1.1	-11	-10
O=C1COc2ccc(C(=O)CSc3nnc(Cc4cccs4)n3-c3ccc(Cl)cc3)cc2N1	-5	-19	0.7	0.8	17	29
Cc1cccc2cc(CN(Cc3ccco3)C(=O)c3ccncc3)c(=O)[nH]c12	-1	-18	0.1	0	98*	94*
O=C(Nc1ccc(Br)cc1)C1CCCN1S(=O)(=O)c1cccs1 (configuration not stated)	0	11	0.1	0	96*	90*
O=C(CCC(=O)OCc1ccc(Br)cc1)Nc1ccccc1	-1	.	.	.	.	.
COCCn1c(SCC(=O)Nc2cc(C)on2)nnc1-c1c[nH]c2ccccc12	-1	10	0.3	0.5	55*	75*
COC(=O)c1c(NC(=O)C2CC=CCC2C(=O)O)sc(C)c1C (configuration not stated)	-1	5	0.3	0.8	21	71*
CNC(=S)Nc1ccc(OC)c(OC)c1	-1	.	1.1	1	2	-9
O=S(=O)(/N=C(/Nc1cccc2ccccc12)c1ccccc1)c1cccs1	-2	.	0.2	0.1	90*	84*
O=C1CCc2cc(S(=O)(=O)NC(Cc3ccccc3)C(=O)NCCC3=CCCCC3)ccc2N1 (configuration not stated)	0	-15	0.4	0.3	68*	61*
O=C(CSC1=NCCS1)Nc1ccc(S(=O)(=O)NC2CCCCC2)cc1	-3	-8	0.4	0.8	24	56*
Cc1ccccc1Nc1nc(N)nc(COC(=O)C(NC(=O)c2ccco2)C(C)C)n1 (configuration not stated)	-3	5	0.4	0.7	31	59*
CCN(CC)S(=O)(=O)c1cccc(-c2nnc(SCC(=O)NC3CCCCCCC3)n2N)c1	-2	-21	0.2	0.5	52*	79*
Cc1ccccc1NS(=O)(=O)c1cc(C(N)=O)ccc1C	0	-9	0.8	0	97*	19
